# Rows were chosen to be rich in hits. Some 3.4% of all compounds tested hit in one or more screens of this group.
# Wnt bcat act = Wnt/beta-catenin pathway activation. activation, % at 9.35 µM. 1.2% of 300,000 active. Wnt/beta-catenin reporter cell assay, activator, plate reader; in the data active = activation above about 30%, passing the limit was not always enough; inconclusive = no clear call, values can overlap the other calls;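 note: 0% = neutral control wells and 100% = positive control wells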
# miR122 inh = inhibitors of miR-122 in Huh7 cells; Huh7 miR-122 Renilla luciferase sensor, 48 h; neutral wells = 0, positive control = 100; activation (reporter increase), % at 12.5 µM; 0.3% of 340,000 active; AID 602342;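 active = mean replicate activation score at least 90 and every replicate individually at or above 90; inconclusive = only one of the two criteria met; inactive = neither criterion met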;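 note: higher luciferase means less miR-122 activity so hits act as miR-122 inhibitors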
# Env fusion inh = inhibitors of HIV Env-mediated cell fusion; 1.1% of 360,000 active; HeLa-JRFL Env/CEM21 cell fusion, luciferase; inhibition, % at 12.3 µM;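 active = mean replicate inhibition score of at least 50 and every replicate individually at or above 50; inconclusive = only one of the two criteria met; inactive = mean below 50 and not all replicates reaching 50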;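 note: 0% = plate neutral controls and 100% = maraviroc near 300 nM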
# MITF act = activators of MITF-driven TRPM1 promoter activity in SK-MEL-5 cells; SK-MEL-5 TRPM1-promoter luciferase, 24 h; % of positive control, neutral wells = 0; 0.75% of 300,000 active; activation, % at 12.5 µM; AID 588334;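 active = mean activation of at least 80% with every replicate also reaching 80%; inconclusive = mean reaches 80% but some replicate falls short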;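 note: 0% = neutral control wells and 100% = parthenolide positive control wells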
# esBAF inh = blocks esBAF chromatin remodeling in mouse ES cells | AID 602393 | Bmi1-luciferase knock-in reporter, 24 h; 100% = twice the neutral-well signal | 2% of 350,000 active | reporter increase, % at 12.5 µM; in the data active = activation above about 40%; inconclusive = no clear call, values can overlap the other calls;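 note: 0% = median of the plate's neutral control wells and 100% = double that signal; a rise in the Bmi1 reporter signal indicates esBAF inhibition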
# miR-27b select = alters miR-27b levels in Huh7 cells, selectivity for miR-122 inhibitors; shares compounds with miR122 inh; Huh7 miR-27b levels, qRT-PCR, 48 h; relative miR-27b level (unnormalised ratio), ratio at 35 µM; 35 tested, under 10 active; AID 687039;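 active = compounds lowering miR-27b whose fitted half-maximal dose is at most twice their top tested dose; inconclusive = flat curve with moderate drop, or poor fit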
# * marks the source's active call; other numbers are inactive results; i = inactive; ? = inconclusive; . = not tested or not shown; [ ] = remark or other dose.
SMILES,Wnt bcat act,miR122 inh,Env fusion inh,MITF act,esBAF inh,others
COC(=O)c1ccccc1NC(=O)N1CCc2ccc(NC(=O)c3ccccn3)cc2C1,28,.,-38,47,?,
COC(=O)[C@]12C[C@H](CC(=O)NCc3cccs3)C(=O)N(CCC3=CCCCC3)C1=C[C@H](C(C)(C)C)O[C@@H]2C,-6,.,76*,.,.,
O=C(C[C@H]1C=C[C@@H](NC(=O)C2CCC2)[C@@H](CO)O1)NCC1CC1,.,.,-39[16.7 µM],.,-1,
C[C@@H]1CCCCO[C@H](CN(C)C(=O)c2ccccc2)[C@H](C)CN([C@@H](C)CO)C(=O)c2cc(NS(=O)(=O)c3cn(C)cn3)ccc2O1,.,3[16.7 µM],35[16.7 µM],.,-2,
O=C(Nc1ccc2ccccc2c1)c1ccc(Cl)cc1Cl,39*,.,-358,70,-17,miR-27b select=1.5
COc1ccc2oc3ccc(OC)cc3c(=O)c2c1,.,-4,i,.,98*,
O=C(C[C@@H]1C=C[C@H](NC(=O)Nc2ccc(F)cc2)[C@@H](CO)O1)NCc1cccc(F)c1,.,.,-14[16.7 µM],.,1,
CN(C)C=Nc1ccc2nc3c(cc2c1)[nH]c1ccccc13,39*,.,-198,68,3,
O=C(C[C@H]1CC[C@H](NC(=O)Nc2ccc(C(F)(F)F)cc2)[C@H](CO)O1)NCc1ccccn1,.,.,4[16.7 µM],.,0,
Cc1ccc(CCNS(=O)(=O)c2ccc3c(c2)C(C)(C)C(=O)N3C)cc1,5,.,.,.,5,
Cc1ccc(NC(=O)c2ccc(OC(=O)c3cc4ccccc4o3)cc2)cc1,43*,-5,-181,60,60*,
COc1ccc(/C=C/c2cc(O)cc(O[C@@H]3O[C@H](CO)[C@@H](O)[C@H](O)[C@H]3O)c2)cc1O,72*,2,-62,.,-25,
CCCc1cc(C(=O)Nc2ccc(F)c(Cl)c2)no1,21,-4,-9,108*,31,
Cc1cc(COc2ccccc2)oc1C(=O)O,1,-8,-13,.,51*,
COc1cc(NC(=O)c2cc(C(C)C)on2)c(OC)cc1Cl,.,6,0,.,2,
COc1cccc(C(=O)Nc2cc3c(cc2Cl)OCCCO3)c1,38*,.,-108,75,.,
O=C(c1ccc2c(c1)OCO2)N(Cc1cccs1)C1(C(=O)NC2CCCCC2)CCCCC1,.,.,103*,-6,.,
Cc1noc(C)c1NC(=O)N(C)C[C@@H]1Oc2ncc(C#CC3CC3)cc2C(=O)N([C@@H](C)CO)C[C@@H]1C,-1,3,-14,.,-3,
CO[C@@H](CN(C)S(=O)(=O)c1ccccc1)[C@H](C)CN(Cc1ccccc1Cl)[C@@H](C)CO,.,.,.,.,-5,
Cc1ccc(C(C)C)cc1S(=O)(=O)Nc1cccnc1,-2,380*,-2,.,-8,miR-27b select=0.78
NC1=NC(=O)/C(=C/c2ccc(OCC(=O)O)cc2)S1,1,-5,5,-1,-6,
NC(=O)C1=C[C@H](C2CCCCC2)C[C@H](OCc2ccc(CO)cc2)O1,?,-3,-92,107*,73*,
O=C(C[C@@H]1CC[C@H]2[C@@H](COC[C@H](O)CN2CC2CCOCC2)O1)N1CCOCC1,.,6[16.7 µM],.,.,5,
COc1cc(NC(=O)Cc2ccccc2)nc(OC)n1,.,8,.,-7,13,
COc1ccc(S(=O)(=O)N(C)C[C@@H]2OCCCC[C@@H](C)Oc3ccc(NS(=O)(=O)c4cn(C)cn4)cc3C(=O)N([C@H](C)CO)C[C@H]2C)cc1,.,-5[16.7 µM],-9[16.7 µM],.,3,
SMILES,Wnt bcat act,miR122 inh,Env fusion inh,MITF act,esBAF inh,others
Cc1ccc(C)c(S(=O)(=O)Nc2ccc(-n3cnnn3)cc2)c1,.,183*,.,12,-3,miR-27b select=0.77
O=P(OC1CCCCC1)(OC1CCCCC1)C(O)c1c(Cl)cccc1Cl (stereo unspecified),.,38,59*,3,1,
Cc1cccc(-n2ncc3c(N4CC(C)CC(C)C4)ncnc32)c1 (stereo unspecified),12,-6,-27,89*,62*,
Cc1ccc(S(=O)(=O)N(C)C[C@@H]2Oc3ccc(NC(=O)Nc4cccc5ccccc45)cc3C(=O)N([C@@H](C)CO)C[C@@H]2C)cc1,.,22[16.7 µM],9[16.7 µM],.,-19,
CC(C)C(=O)Nc1cc(S(=O)(=O)Nc2ccc(Cl)cc2)ccc1Cl,-3,.,-29,-13,.,
CCCCN1C(=O)c2cccc3cc(O)cc(c23)C1=O,61*,-3,-55,.,.,
Cc1[nH]nc(Nc2ccc(C(C)C)cc2)c1[N+](=O)[O-],1,13,-85,114*,93*,
Cn1cc(Cl)c(C(=O)Nc2nc3ccc([N+](=O)[O-])cc3s2)n1,5,.,-6,7,.,
C[C@H](CO)N1C[C@H](C)[C@@H](CN(C)S(=O)(=O)c2ccccc2)Oc2ccc(NC(=O)Nc3ccccc3)cc2CC1=O,.,1[16.7 µM],-11[16.7 µM],.,6,
CC(C)C[C@@H](COCc1ccc(F)cc1)N1CCN(C(=O)c2cccc(C(F)(F)F)c2)CCC1=O,2,.,6,.,.,
CN(C)C(=O)c1ccc(-c2ccc([C@@H]3[C@@H](C#N)N(C(=O)C4CC4)[C@H]3CO)cc2)cc1,.,.,-7[16.7 µM],.,7,
COc1ccc(NC(=O)N(C)C[C@H]2OCCCC[C@H](C)Oc3ccc(NS(=O)(=O)c4ccc(C)cc4)cc3C(=O)N([C@H](C)CO)C[C@@H]2C)cc1,.,-5[16.7 µM],-114[16.7 µM],.,12,
CN(C)c1nc(-c2ccc([N+](=O)[O-])cc2)cs1,.,-6,.,?,67*,
C[C@@H]1CNC(=O)c2c(C(=O)N(C)Cc3ccccc3)ncn21,3,.,137*,.,.,
O=C(NCC1CCCO1)c1cc2c(s1)CCC2 (stereo unspecified),6,.,-9,9,.,
O=C(C[C@H]1CC[C@@H](NS(=O)(=O)c2ccc(F)cc2)[C@H](CO)O1)N1CCC(Cc2ccccc2)CC1,.,.,14[16.7 µM],.,-3,
Cc1cc(C)cc(-n2ncc3c2CCCC3NC(=O)CN2CCCC2=O)c1 (stereo unspecified),-2,-1,0,12,5,
Cc1noc(C)c1NC(=O)Nc1ccc2c(c1)C(=O)N([C@H](C)CO)C[C@@H](C)[C@H](CN(C)Cc1ccc(C(F)(F)F)cc1)OCCCC[C@H](C)O2,.,1[16.7 µM],11[16.7 µM],.,0,
O=C(/C=C/c1cccc2ccccc12)N1CCOCC1,37*,.,-102,46,.,
COc1ccc(NS(=O)(=O)c2ccc(OC)c3ccccc23)cn1,.,356*,.,-5,-2,
CCS(=O)(=O)Nc1ccc2c(c1)C(=O)N(C)C[C@H](OC)[C@@H](C)CN(C(C)=O)[C@H](C)CO2,.,-15[16.7 µM],10[16.7 µM],.,-4,
CCC(C)(C)C1CCc2[nH]nc(C(=O)NC3CCCC3)c2C1 (stereo unspecified),21,7,11,27,7,
O=C(C[C@@H]1CC[C@H]2[C@@H](COC[C@H](O)CN2C(=O)Nc2ccc(Cl)c(Cl)c2)O1)NCc1ccc(F)cc1,.,-1[16.7 µM],.,.,-10,
CCCCNC(=O)O[C@H]1C[C@@H]2CCN3C(=O)CCC[C@H]([C@H]1Cc1ccccc1)[C@H]23,-4,.,56*,-1,1,
CCC(C(=O)Nc1ccc2c(c1)OCCO2)n1nnc2ccccc2c1=O (stereo unspecified),15,-3,-52,88*,59*,
CC1CN(c2nc3ccccc3nc2SCC(=O)Nc2cccc(C(F)(F)F)c2)CC(C)O1 (stereo unspecified),-5,.,64*,-16,13,
CC(C)C#Cc1ccc([C@H]2[C@@H](CO)N(C(=O)c3ccccn3)[C@H]2C#N)cc1,.,.,27[16.7 µM],.,-1,
